Among the test systems are HCT-15 colon; HT29 colon; SNB-75 CNS; SNB-19 CNS; U251 CNS; PC-3 prostate; SK-MEL-5 melanoma; UACC-62 melanoma; LOX IMVI melanoma; SK-MEL-28 melanoma; SK-MEL-2 melanoma; EKVX NSCLC; SN12C renal; UO-31 renal; TK-10 renal; ACHN renal; CAKI-1 renal; CCRF-CEM leukemia; MOLT-4 leukemia; A498 renal.
Test in all cases: NCI-60 one-dose screen, 48 h (100 = growth as untreated, 0 = no growth, -100 = all killed)
Settings in all cases: 10 µM unless noted

SMILES strings stand for the structures. This is part of a sample that, as a whole, favours compounds with a hit. Of some 83,000 tested, about 20% had one in any assay.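 The test compound was applied at a single concentration to cells in 96-well plates for 48 hours, and percent growth was recorded.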 Unmarked numbers belong to inactive results. Calls of active or inactive are those of the source. Rule for the calls: active = growth percent below 10; inactive = the rest.

Take `COc1ccc(-c2ccc3cnc4sc(-c5ccc(OC)cc5)nc4c3n2)cc1`: the growth with HCT-15 colon was 97.6%; in the assay with HT29 colon, 100%; in the assay with SNB-75 CNS, 85.8%; in the assay with SNB-19 CNS, 98.4%; in the assay on U251 CNS it was 94.4%; in the assay on PC-3 prostate, 70.3%. The growth was 85.2% in the assay on SK-MEL-5 melanoma; 98.8% in the assay on UACC-62 melanoma; 87% in the assay on LOX IMVI melanoma; 107% with SK-MEL-28 melanoma; 96.2% with SK-MEL-2 melanoma; 68.6% in the assay on EKVX NSCLC. The growth is 103% in the assay with SN12C renal; 61.7% with UO-31 renal; 142% with TK-10 renal; 89.8% in the assay on ACHN renal; 96% with CAKI-1 renal; 102% with CCRF-CEM leukemia. Also, in the assay on MOLT-4 leukemia, the growth is 85.9%.
With `O=C(OCc1ccc2c(Cl)cc(Cl)c(O)c2n1)n1cncn1`, the growth with HCT-15 colon is 19.3%; in the assay with HT29 colon it was 72.6%; in the assay on SNB-75 CNS, 44.9%; in the assay on SNB-19 CNS, 30.5%; with U251 CNS it was 16.3%; in the assay on PC-3 prostate it was 42.5%. Moreover, the growth was 15.4% in the assay with SK-MEL-5 melanoma; -3.18% (active) with UACC-62 melanoma; 9.57% (active) with LOX IMVI melanoma; 35.5% with SK-MEL-28 melanoma; 36.6% in the assay on SK-MEL-2 melanoma; 26.4% in the assay with EKVX NSCLC. Further, the growth with SN12C renal is 37.2%; with TK-10 renal, 61.7%; in the assay with ACHN renal it was 25.3%; with CAKI-1 renal it was 13.6%; in the assay on A498 renal, 64.9%; in the assay with CCRF-CEM leukemia, 24.2%. Further, in the assay on MOLT-4 leukemia, the growth is 18.3%.
With `COc1ccc(-c2nc3c(c(-c4ccccc4)nn3-c3ccccc3)c(-c3ccc(N4CCOCC4)cc3)c2C#N)cc1`, the growth was 91.4% in the assay with HCT-15 colon; 105% in the assay on HT29 colon; 105% with SNB-75 CNS; 103% with SNB-19 CNS; 84.8% in the assay on U251 CNS; 101% with PC-3 prostate. Further, the growth in the assay with SK-MEL-5 melanoma is 101%; in the assay with UACC-62 melanoma, 91.1%; in the assay with LOX IMVI melanoma it was 92.2%; with SK-MEL-28 melanoma it was 100%; with SK-MEL-2 melanoma it was 106%; in the assay with EKVX NSCLC, 100%. The growth with SN12C renal was 97.9%; in the assay with TK-10 renal, 110%; with ACHN renal, 104%; with CAKI-1 renal, 93.7%; with A498 renal, 98.2%; in the assay with CCRF-CEM leukemia, 99.6%. The growth in the assay on MOLT-4 leukemia is 94.4%.
As for `CC[C@]12C=CCN3CC[C@@]4(c5cc(NC(=O)CCC(=O)OCc6cn(Cc7ccc(F)cc7)nn6)c(OC)cc5N(C)[C@H]4[C@@](O)(C(=O)OC)[C@@H]1OC(C)=O)[C@@H]32`, the growth with HCT-15 colon is 105%; in the assay on HT29 colon it was 103%; with SNB-75 CNS it was 97%; with SNB-19 CNS, 98.5%; in the assay on U251 CNS, 101%; with PC-3 prostate it was 93.8%. The growth is 112% in the assay with SK-MEL-5 melanoma; 98% in the assay on UACC-62 melanoma; 99.3% in the assay on LOX IMVI melanoma; 109% in the assay on SK-MEL-28 melanoma; 109% in the assay with SK-MEL-2 melanoma; 101% in the assay with EKVX NSCLC. In addition, the growth was 96.4% in the assay with SN12C renal; 85.8% with UO-31 renal; 94% in the assay on TK-10 renal; 101% in the assay on ACHN renal; 89.7% in the assay with CAKI-1 renal; 102% in the assay on CCRF-CEM leukemia. Moreover, the growth with MOLT-4 leukemia is 104%.
In the case of `CN(C)C1CCN(Cc2ccc(NC(=O)c3cncc(C#Cc4cnc(N)c5ncccc45)c3)cc2C(F)(F)F)CC1`, the growth is 53.2% with HCT-15 colon; 19.3% with HT29 colon; 127% in the assay with SNB-75 CNS; 97.8% with SNB-19 CNS; -51.5% (active) with U251 CNS; 80.6% with PC-3 prostate. Also, the growth with SK-MEL-5 melanoma was 50.6%; in the assay with UACC-62 melanoma it was 91.5%; in the assay with LOX IMVI melanoma, 63.7%; in the assay with SK-MEL-28 melanoma it was -53.9% (active); in the assay on SK-MEL-2 melanoma it was 79.9%; in the assay on EKVX NSCLC it was 93.5%. In addition, the growth was 93.1% in the assay on SN12C renal; 128% in the assay with TK-10 renal; -90.9% (active) with ACHN renal; 78.4% with CAKI-1 renal; 85.2% in the assay with A498 renal; 4.13% (active) in the assay on CCRF-CEM leukemia. Also, in the assay on MOLT-4 leukemia, the growth was 24.7%.
With `COc1cc(-c2cc(-c3ccc(N(C)C)cc3)nc(N3CCC(O)CC3)c2C#N)cc(OC)c1OC`, the growth in the assay on HCT-15 colon was -41.1% (active); in the assay on HT29 colon, 2.08% (active); with SNB-75 CNS, -17.2% (active); in the assay on SNB-19 CNS, 30.2%; with U251 CNS, 12.9%; in the assay with PC-3 prostate, 12.7%. Also, the growth in the assay on SK-MEL-5 melanoma was -99% (active); in the assay with UACC-62 melanoma, -26.8% (active); in the assay with LOX IMVI melanoma, -0.767% (active); in the assay on SK-MEL-28 melanoma it was -28.7% (active); in the assay with SK-MEL-2 melanoma it was -54.2% (active); in the assay on EKVX NSCLC, 21.7%. Moreover, the growth was 26.4% in the assay on SN12C renal; -45.1% (active) in the assay on UO-31 renal; 14.9% in the assay on TK-10 renal; 15.1% in the assay with ACHN renal; -22.6% (active) in the assay on CAKI-1 renal; 26.6% in the assay with CCRF-CEM leukemia. The growth in the assay on MOLT-4 leukemia is 2.62% (active).
Consider `O=C(O)CNC1=C(Cl)C(=O)c2ccccc2C1=O`, for which the growth was 100% in the assay on HCT-15 colon; 103% with HT29 colon; 86.5% in the assay on SNB-75 CNS; 96.5% in the assay with SNB-19 CNS; 91.1% in the assay with U251 CNS; 77.7% with PC-3 prostate. In addition, the growth in the assay on SK-MEL-5 melanoma is 112%; in the assay with UACC-62 melanoma it was 93.6%; in the assay on LOX IMVI melanoma, 84%; in the assay on SK-MEL-28 melanoma it was 113%; in the assay with SK-MEL-2 melanoma, 100%; with EKVX NSCLC, 98.6%. Further, the growth is 92.7% with SN12C renal; 110% in the assay on TK-10 renal; 91.2% with ACHN renal; 76.7% with CAKI-1 renal; 102% in the assay on A498 renal; 91.4% with CCRF-CEM leukemia. In the assay with MOLT-4 leukemia, the growth is 100%.
On to `C#CCOc1ccc2ncnc(Nc3cccc(NC(=O)C=C)c3)c2c1`, for which the growth with HCT-15 colon was 71.1%; in the assay with HT29 colon it was 42.7%; in the assay with SNB-75 CNS, 60.5%; in the assay on SNB-19 CNS, 73.9%; with U251 CNS it was 73.1%; in the assay with PC-3 prostate it was 82.2%. Moreover, the growth with SK-MEL-5 melanoma is 77.5%; in the assay on UACC-62 melanoma, 64.1%; in the assay with LOX IMVI melanoma it was 62.5%; with SK-MEL-28 melanoma, 86.3%; in the assay with SK-MEL-2 melanoma, 70.8%; with EKVX NSCLC, 51.6%. The growth was 65.3% in the assay with SN12C renal; 45.2% in the assay on TK-10 renal; 45.8% in the assay with ACHN renal; 45.5% in the assay on CAKI-1 renal; 47.7% in the assay with A498 renal; 79.9% in the assay on CCRF-CEM leukemia. The growth in the assay on MOLT-4 leukemia is 60.6%.
Turning to `COc1ccc(-c2nnc3n(C)c(=O)c4ccccc4n23)cc1N`, the growth in the assay on HCT-15 colon is 27.2%; with HT29 colon, 4.95% (active); in the assay on SNB-75 CNS it was 7.89% (active); in the assay on SNB-19 CNS, 31.1%; with U251 CNS it was 23.8%; with PC-3 prostate, 22.1%. Further, the growth with SK-MEL-5 melanoma was 11.4%; with UACC-62 melanoma it was 12.9%; in the assay on LOX IMVI melanoma, 37.5%; in the assay with SK-MEL-28 melanoma, 53.6%; in the assay with SK-MEL-2 melanoma, 22%; with EKVX NSCLC, 55.7%. Also, the growth in the assay with SN12C renal was 34.6%; in the assay with TK-10 renal, 45.3%; with ACHN renal, 50.8%; with CAKI-1 renal, 29.2%; in the assay with A498 renal, -8.12% (active); with CCRF-CEM leukemia, 18.5%. In the assay with MOLT-4 leukemia, the growth was 33.4%.
Take `COc1ccc2[nH]cc(-c3nc(-c4cn(C)c5c(Cl)nccc45)cs3)c2c1`: the growth was 0.0691% (active) in the assay with HCT-15 colon; 9.12% (active) with HT29 colon; 61.6% with SNB-75 CNS; 79.2% in the assay with SNB-19 CNS; 16.3% in the assay on U251 CNS; 23.4% in the assay on PC-3 prostate. Moreover, the growth is 34.5% with SK-MEL-5 melanoma; 43.8% in the assay with UACC-62 melanoma; 21% with LOX IMVI melanoma; 46% with SK-MEL-28 melanoma; 50.9% with SK-MEL-2 melanoma; 73.7% in the assay on EKVX NSCLC. Further, the growth is 62.5% with SN12C renal; 71.1% in the assay on TK-10 renal; 22.6% in the assay on ACHN renal; 60.2% with CAKI-1 renal; 16% in the assay with A498 renal; 22.1% in the assay with CCRF-CEM leukemia. Also, the growth in the assay with MOLT-4 leukemia was 36.2%.
Take `COP(=O)(OC)C(C)(C)CC(=O)CC(C#N)(C#N)C(C#N)C#N`: the growth was 93.3% in the assay on HCT-15 colon; 107% with HT29 colon; 98.2% in the assay with SNB-75 CNS; 99.3% with SNB-19 CNS; 97.3% in the assay on U251 CNS; 92.5% in the assay on PC-3 prostate. Besides, the growth was 101% in the assay with SK-MEL-5 melanoma; 96.1% with UACC-62 melanoma; 100% in the assay on LOX IMVI melanoma; 104% in the assay with SK-MEL-28 melanoma; 118% in the assay on SK-MEL-2 melanoma; 99.4% in the assay with EKVX NSCLC. The growth in the assay on SN12C renal was 99.6%; in the assay with TK-10 renal it was 104%; with ACHN renal, 100%; in the assay with CAKI-1 renal, 96.4%; with A498 renal, 121%; in the assay with CCRF-CEM leukemia it was -30.3% (active). In the assay on MOLT-4 leukemia, the growth is 104%.
`Cc1cc(N)c2cc(NC(=O)/C=C\c3ccccc3Cl)ccc2n1`: the growth in the assay on HCT-15 colon is 10.9%; in the assay with HT29 colon, -64.4% (active); in the assay on SNB-75 CNS it was -90.8% (active); in the assay with U251 CNS it was -85.9% (active); in the assay with PC-3 prostate, -91.5% (active); in the assay on SK-MEL-5 melanoma it was -94.9% (active). Besides, the growth is -80.9% (active) with UACC-62 melanoma; -75.1% (active) in the assay on LOX IMVI melanoma; -96.1% (active) with SK-MEL-28 melanoma; -72.5% (active) in the assay with SK-MEL-2 melanoma; -71.8% (active) in the assay on EKVX NSCLC; -81.7% (active) in the assay with SN12C renal. The growth is -72.1% (active) with UO-31 renal; -90% (active) with TK-10 renal; -85% (active) with ACHN renal; -76% (active) with CAKI-1 renal; -88.3% (active) in the assay with A498 renal; -74.2% (active) with CCRF-CEM leukemia. For the same molecule, the growth with MOLT-4 leukemia is -53.2% (active).

The record behind these values is PubChem BioAssay (NCI).
